The list is not random: actives were taken first. Their share in the collection is about 2.4%.
Pol iota inh = qHTS for Inhibitors of Polymerase Iota | Pol iota fluorescent replication assay, 10 min | DNA polymerase iota (Homo sapiens), Q9UNA4 | 1% of 390,000 active | Potency, µM (doses to about 115 µM), for the others: at the highest dose activity, negative = inhibition, most hits filed as inhibitors | AID 588590, 2011
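Pol iota at 10 nM preincubated 15 min with compounds at room temperature; reaction started with fluorescent substrate, 50 nM final. Fluorescence read kinetically at 0 and 10 min; buffer-only wells as negative control.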
POLB inh = qHTS Assay for Inhibitors of DNA Polymerase Beta | P06746 | Pol beta primer extension/strand displacement, fluorescence kinetic | Potency, µM (doses to about 114 µM), inactives show at the highest dose activity change, negative = inhibition, most hits filed as inhibitors | 1.3% of 340,000 active | AID 485314, 2010; further: on the % scale 0 is the no-effect control and ±100 the full control effect
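Values derive from four-parameter Hill fits of normalized kinetic data: reads at 0 and 10 min following addition of 50 nM substrate to 10 nM Pol beta preincubated 15 min with compound.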
POLK inh = qHTS for Inhibitors of Polymerase Kappa. DNA polymerase kappa (Homo sapiens), Q9UBT6. purified Pol kappa, fluorescent DNA synthesis assay, 10 min. Potency, µM (titrated, usually from 107 µM), for the others: at the highest dose activity, negative = inhibition, most hits filed as inhibitors. 0.53% of 400,000 active. AID 588579, 2011; further: on the % scale 0 is the no-effect control and ±100 the full control effect
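Enzyme at 10 nM met test compounds for 15 min at room temperature. Substrate addition (50 nM final) began the reaction, which was monitored by fluorescence at 0 and 10 min.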
TDP1 inh = qHTS Assay for Inhibitors of Tyrosyl-DNA Phosphodiesterase (TDP1); recombinant TDP1, AlphaScreen DNA substrate cleavage; 0.28% of 350,000 active; Tyrosyl-DNA phosphodiesterase 1 (Homo sapiens), Q9NUW8; AID 485290, 2010; Potency, µM (highest dose often 130 µM), for inactives: at the top dose activity change, negative = inhibition, usual class: inhibitors; further: on the % scale 0 is the no-effect control and ±100 the full control effect; nearly all actives have a fitted effect of over 40% in size
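AlphaScreen read-out: signal falls as enzyme removes the 3' tyrosine-FITC from a 5'-biotinylated DNA oligo (15 nM, 5 min, RT). Enzyme was E. coli-made recombinant Tdp1 at 1 nM, exposed to compound for 15 min beforehand; beads 10 ug/ml, 10 min.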
FEN1 inhibitor = qHTS Assay for the Inhibitors of Human Flap endonuclease 1 (FEN1) | Potency, µM (top dose mostly 114 µM), for inactives: top-dose activity change, negative = inhibition, most hits filed as inhibitors | Recombinant FEN1 flap cleavage, fluorescence, 15 min | 0.35% of 390,000 active; further: on the % scale 0 is the no-effect control and ±100 the full control effect; nearly all actives have a fitted effect of over 65% in size
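Potency values derive from four-parameter Hill fits of normalized qHTS data. The reaction used 10 nM FEN1 preincubated 15 min at room temperature with compound, then 50 nM DNA substrate, read at 0 and 15 min.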
Pol eta inh = qHTS for Inhibitors of Polymerase Eta. recombinant Pol eta, fluorescent DNA replication assay. Potency, µM (series often up to 114 µM), inactives show at the top dose activity change, negative = inhibition, usual class: inhibitors. 1.2% of 390,000 active. AID 588591, 2011; further: on the % scale 0 is the no-effect control and ±100 the full control effect
Target sequence (Q9Y253 whole entry, looked up): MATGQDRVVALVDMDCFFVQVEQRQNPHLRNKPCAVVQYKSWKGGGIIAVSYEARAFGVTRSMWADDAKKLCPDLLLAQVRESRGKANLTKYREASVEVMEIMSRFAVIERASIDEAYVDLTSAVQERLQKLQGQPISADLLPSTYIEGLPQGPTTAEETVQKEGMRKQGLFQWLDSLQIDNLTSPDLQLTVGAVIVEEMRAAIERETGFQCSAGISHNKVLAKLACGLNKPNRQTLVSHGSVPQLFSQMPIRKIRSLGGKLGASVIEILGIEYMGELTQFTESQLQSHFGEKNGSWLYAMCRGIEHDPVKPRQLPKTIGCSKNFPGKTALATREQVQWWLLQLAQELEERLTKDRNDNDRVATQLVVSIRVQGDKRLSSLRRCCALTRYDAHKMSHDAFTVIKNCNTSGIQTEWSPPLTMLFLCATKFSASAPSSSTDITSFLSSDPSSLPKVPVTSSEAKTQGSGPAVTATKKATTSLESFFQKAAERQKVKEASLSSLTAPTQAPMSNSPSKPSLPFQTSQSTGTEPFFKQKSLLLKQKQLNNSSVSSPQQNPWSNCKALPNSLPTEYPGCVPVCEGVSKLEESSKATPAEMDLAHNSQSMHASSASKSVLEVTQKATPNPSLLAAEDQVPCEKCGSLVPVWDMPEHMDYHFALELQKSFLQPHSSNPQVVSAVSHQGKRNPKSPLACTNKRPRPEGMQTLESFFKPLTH
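Pol eta at 10 nM preincubated with compounds 15 min at room temperature; reaction started with fluorescent substrate (50 nM final) and read kinetically at 0 and 10 min.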
An asterisk follows results filed as active; ? = inconclusive; nt = not tested or not shown; [ ] = remark or other dose. The call rests on the fitted dose curve; in most records, active means well fitted curve in the direction sought with a large enough effect; inconclusive means small, poorly fitted or top-dose-only effect, or another doubt; inactive means no such curve, though single readings can be large; an effect the other way counts as inactive or inconclusive. Potency means the concentration at half of the fitted maximal effect.

SMILES	Pol iota inh	POLB inh	POLK inh	TDP1 inh	FEN1 inhibitor	Pol eta inh
COCC(C)n1c(C)cc(C(=O)CSc2nnc(-c3ccco3)o2)c1C (configuration not stated)	41%	nt	-14%	4%	-15%	-19%
CCCOc1ccc(/C=N/NC(=O)c2ccc(Cn3cc([N+](=O)[O-])cn3)o2)cc1	?	32µM*	-16%	0%	-5%	-6%
Cc1ccc(Sc2c(C(=O)NCc3ccccc3C)[nH]c3ccccc23)cc1	39%	4%	0%	-6%	1%	-7%
O=c1[nH]c2cnccc2n1-c1ccccc1	13%	29%	-17%	-1%	7%	-13%
COc1ccccc1NC(=O)Cn1c(=O)n(CCC(=O)NCC2CCCO2)c(=O)c2cc(OC)c(OC)cc21 (configuration not stated)	6%	17%	-12%	6%	16%	-3%
CC[C@@H](C(=O)[C@@H](C)[C@@H](O)[C@H](C)CCc1ccc(C)c(O)c1C(=O)O)C1O[C@](CC)(C2CC[C@](O)(CC)[C@H](C)O2)C[C@@H]1C (some centres not stated)	nt	nt	-3%[60.1 µM]	10%	nt	nt
CC(=O)CS(=O)(=O)c1ccc(Oc2ccc(S(=O)(=O)CC(C)=O)cc2)cc1	?	32µM*	?	7%	-11%	?
C#Cc1nc(Nc2cccc(Cl)c2)nc(NC2CCCC2)n1	nt	nt	nt	-2%	nt	nt
Nc1cc(N2CCCCC2)nc(N)[n+]1OS(=O)(=O)[O-]	nt	nt	2%[19.4 µM]	0%	nt	nt
Oc1c(C=C2N=c3ccccc3=N2)sc(=S)n1-c1ccccc1	30%	36%	0%	5%	6%	-15%
NC(=O)[C@@H]1CC2(CC(c3cccc(NC(=O)[C@H]4CCC(=O)N4)c3)=NO2)CN1C(=O)c1ccc(Cl)cc1 (some centres not stated)	-17%	-16%	-2%	1%	-7%	-14%
COc1cc(OC)cc(C(=O)NCC(=O)OCC(=O)NCc2ccco2)c1	79µM*	nt	?	0%	0%	?
C/C=C\C=C/C(=O)Nc1cccc(C2=NOC3(C2)C[C@H](C(N)=O)N(C(=O)Cc2ccc([N+](=O)[O-])cc2)C3)c1 (some centres not stated)	25µM*	-8%	-10%	4%	-17%	-16%
CCCCNC(=O)CSc1nc2cc3c(cc2c(=O)n1CCCC(=O)NCc1ccc2c(c1)OCO2)OCO3	89µM*	38%	-5%[60.1 µM]	-1%	-9%	-5%
Cc1noc(C)c1-c1ccc2ncnc(NCC3CCN(C)CC3)c2c1	nt	nt	nt	4%	nt	nt
O=C(COC(=O)/C=C/c1ccco1)NCc1ccc2c(c1)OCO2	?	-8%	-22%	50µM*	-6%	-13%
COc1cc2nc(N3CCCCC3)nc(NC3CCN(Cc4ccccc4)CC3)c2cc1OC	15%	nt	9%	nt	40µM*	nt
Clc1ccc(-c2nnc3sc(-c4ccc(Br)o4)nn23)cc1	89µM*	0%	-16%	4%	-1%	?
O=C(CSc1nnc(-c2ccncc2)n1-c1ccccc1)Nc1ccc(C(=O)O)cc1	7%	9%	-10%	8%	-3%	-3%
COc1ccc(O)c(/C=N/NC(=O)c2ccc(OCc3cccc(Br)c3)cc2)c1	?	16µM*	-9%	-14%	3%	-10%
OC(CN1CCCCC1)c1ccccc1 (configuration not stated)	13%	nt	2%	nt	-8%	nt
Cc1ccc(S(=O)(=O)N2[C@@H](c3ccc(Br)cc3)C(C(=O)O)=CC[C@H]2c2ccc(C(C)C)cc2)cc1	?	nt	-36%	-16%	?	-15%
CN(CC(=O)Nc1ccc(N2CCOCC2)cc1)C(=O)CSc1ccc(F)cc1	24%	nt	-15%	nt	0%	-19%
CC1CCCC(C)N1/N=C/c1ccc(O)c(O)c1 (configuration not stated)	?	2.2µM*	40µM*	nt	4%	?
O=C(O)c1cccc2c1C(=O)c1ccc(-c3ccc(F)cc3OCc3ccccc3)cc1S2(=O)=O	?	nt	-33%	nt	-15%	79µM*
SMILES	Pol iota inh	POLB inh	POLK inh	TDP1 inh	FEN1 inhibitor	Pol eta inh
COc1cccc(NC(=O)CSc2nnc3scc(-c4ccc(Cl)cc4)n23)c1	?	-1%	-9%	nt	-3%	nt
O=c1[nH]c(-[n+]2ccccc2)c(/C=N/N=C(\[O-])c2ccccc2)s1	30%	24%	-20%	-3%	-18%	7%
CC(C)C(OC(=O)CNC(=O)c1ccccc1)C(=O)Nc1cc(C(F)(F)F)ccc1Cl (configuration not stated)	nt	nt	nt	0%	nt	nt
C1=Cc2ccccc2/C1=C\c1cc[cH-]c1.[Fe+2].c1cc[cH-]c1	1.8µM*	nt	1.1µM*	nt	13µM*	nt
O=C(COC(=O)c1ccc2ncsc2c1)NC(=O)C1CCCCC1	71µM*	nt	-26%	1%	14%	nt
COCCCN(C(=O)c1cc2c(s1)CCC2)c1c(N)n(Cc2ccccc2)c(=O)[nH]c1=O	32µM*	13µM*	?	nt	-5%	?
CC(=O)NC1C(=O)N=C(SCC(=O)NCc2ccccc2)NC1=O (configuration not stated)	-14%	23%	-8%	25µM*	-2%	-7%
Cc1c(N=Cc2cc3c(cc2[N+](=O)[O-])OCO3)cccc1[N+](=O)[O-]	7.9µM*	nt	45µM*	nt	?	?
COCCCNC(=O)CSc1nc2ccccc2c(=O)n1Cc1ccco1	8%	1%	2%[60.1 µM]	3%	-1%	-9%
Cc1cc(/C=C/c2ccnc3ccccc23)ccc1N	?	nt	?	nt	-13%	nt
O=Cc1ccc(I)cc1	-6%	nt	-7%	nt	-9%	nt
O=S(=O)(c1ccccc1)c1cc(O)ccc1O	47%	?	2%	6%	11%	-18%
CCCSc1nnc2n(-c3ccc(OC)cc3)c(=O)c3c4c(sc3n12)COC(C(C)C)C4 (configuration not stated)	1%	0%	-3%	nt	0%	-3%
CCOc1cc(C(=O)OCC(=O)NCc2ccco2)cc(OCC)c1OCC	?	18µM*	?	-6%	-17%	?
CCOC(=O)c1c2c([nH]c(=S)c1C#N)CCCC2	?	?	-17%	1%	-7%	79µM*
CCOc1ccc(N2C(=O)c3n[nH]c(-c4cccs4)c3C2c2cccc(F)c2)cc1 (configuration not stated)	13µM*	8%	1%	7%	?	nt
Cc1cc2c(c(=O)n1-c1ccccc1)C1O[C@](c3ccsc3)(Cc3ccccc31)O2	nt	5µM*	nt	nt	nt	nt
CC(=O)N1CCC[C@@]2(CCN(Cc3ccccc3)C2)C1	nt	nt	-2%[60.1 µM]	nt	nt	nt

From PubChem
